TDP1 cell CPT: DT40-hTDP1 cell growth loss with CPT; chicken DT40 Tdp1-/-;hTDP1 cells + 20 nM CPT, ATP luminescence, 48 h; Potency, µM (doses to about 46.2 µM), for the others: at the top dose activity change, negative = growth inhibition, actives largely listed as inhibitors; hit rate 12% among 420,000; AID 686979; further: potency means the concentration at half of the fitted maximal effect; nearly all actives have a fitted effect of over 55% in size
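Chicken DT40 Tdp1-/- cells stably complemented with human TDP1 were seeded at 400 cells/well in medium containing 20 nM camptothecin, exposed to pin-transferred compounds, and grown at 37 °C for at least 48 hr. Viability was read as ATP luminescence.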
IL-1B inflam inh: blocks inflammasome-driven IL-1 beta release; AID 743279; activity change, % at 57.5 µM; hit rate 4.7% among 360,000; THP-1 LPS/ATP IL-1B secretion, AlphaLISA, 16 h; stronger effect = lower value; in the data active means activity change below about -50%; inconclusive means mostly about -30% to -49%
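Secreted IL-1B measured by AlphaLISA bead assay after 16 h compound exposure of THP-1 cells; compounds (final up to 57.5 uM) added 1 h before LPS (250 ng/mL) and ATP (1.25 mM) stimulation; lower signal means less secretion.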
TDP1 cell noCPT: qHTS for Inhibitors of human tyrosyl-DNA phosphodiesterase 1 (TDP1): qHTS in cells in absence of CPT; DT40 Tdp1-/- hTDP1 cells, no CPT, ATP luminescence, 48 h; Potency, µM (titrated, usually from 46.2 µM), for the others: at the highest dose activity change, negative = growth inhibition, usual class: inhibitors; hit rate 15% among 420,000; further: potency means the concentration at half of the fitted maximal effect; nearly all actives have a fitted effect of over 55% in size
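Chicken DT40 Tdp1-/- cells stably complemented with human TDP1 were seeded at 400 cells/well with DMSO in place of 20 nM camptothecin. After compound pinning, cells grew at least 48 hr at 37 °C; viability read by CellTiter-Glo luminescence.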
HT1080-NT tox: kills 2HG-producing HT-1080-NT fibrosarcoma cells | hit rate 1.6% among 360,000 | Potency, µM (titrated, usually from 46.1 µM), inactives show at the top dose activity, negative = less viability, actives largely listed as cytotoxic | AID 686970 | HT-1080-NT fibrosarcoma viability, CellTiter-Glo ATP luminescence, 48 h;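 further: NT is the 2HG producing partner of a matched IDH1 knockdown line; potency means the concentration at half of the fitted maximal effect; 0% = DMSO-treated cells and -100% = media-only wells without cells; nearly all actives have a fitted effect of over 55% in size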
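Fibrosarcoma NT cells, 750 per well in 5% FBS RPMI, were exposed to compound for 48 hours. Viability: CellTiter-Glo luminescence.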
ELG1 repair inh: ELG1-dependent DNA repair inhibition. hit rate 2.3% among 330,000. AID 504467. Potency, µM (series often up to 46.1 µM), without a hit: top-dose activity change, negative = inhibition, usual class: inhibitors. HEK293T ELG1-luciferase reporter, luminescence, 16 h; DNA damage induced by 5-fluorouridine; further: potency means the concentration at half of the fitted maximal effect; nearly all actives have a fitted effect of over 55% in size
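Overnight (16 hr) co-exposure of 2,000 cells/well to 5-fluorouridine and compound at 37 °C preceded detection. Luciferase was quantified via ONE-Glo luminescence; loss of signal denotes inhibition.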
HT1080 IDH1KD tx: kills HT-1080 cells with IDH1 knockdown; HT-1080 IDH1 knockdown viability, ATP luminescence, 48 h; Potency, µM (top dose mostly 46.1 µM), inactives show at the highest dose activity, negative = toxicity, actives largely listed as cytotoxic; hit rate 2% among 360,000; AID 686971;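 further: potency means the concentration at half of the fitted maximal effect; 0% = DMSO wells and -100% = cell-free medium wells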
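Knockdown cells (IDH1KD HT-1080) received compounds 2 h after plating at 750 cells/well and were kept 48 h at 37 °C in 5% FBS RPMI. A CellTiter-Glo luminescence read gave % activity for curve fitting.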
Starred values were filed as active, the others as inactive; u = inconclusive; x = no result given; [ ] = remark or other dose. In the library only some 19% were active in any assay of this set; here they are far more common. Unless noted, the call rests on the fitted dose curve; in most records, active means well fitted curve in the direction sought with a large enough effect; inconclusive means small, poorly fitted or top-dose-only effect, or another doubt; inactive means no such curve, though single readings can be large; an effect the other way counts as inactive or inconclusive. Unless noted, on the % scale 0 is the no-effect control and ±100 the full control effect.

SMILES | TDP1 cell CPT | IL-1B inflam inh | TDP1 cell noCPT | HT1080-NT tox | ELG1 repair inh | HT1080 IDH1KD tx
CCc1cc2ccc(C)cc2nc1SCC(=O)c1ccc(NC(C)=O)cc1 | -22.1% | -61.1* | -22.1% | u | 2.3% | -1.8%
Cc1occc1-c1nnc(SCC(=O)c2ccc(F)cc2)n1Cc1ccco1 | u | -9.5 | u | -0.6% | 2.5% | 3.1%
COc1ccc(C(C(=O)NC2CCCC2)N(C(=O)c2ccoc2C)c2ccccc2)cc1 (stereo not drawn) | u | -3.4 | u | -18.2% | -5.2% | -1.1%
CN(C)C(=O)c1ccc(NC(=O)c2ccc(-c3ccc(Cl)cc3)o2)cc1 | 23.1µM* | -11.6 | 16.4µM* | 7.1% | -17.3% | 5.0%
COc1ccc(OC)c(CNc2ncnc3c2nc2n3CCCC2)c1 | 13µM* | x | u | x | x | x
Cc1nnc(-c2cccc(C(F)(F)F)c2)nc1N1CCOCC1 | 4.6% | -2.9 | 14.6µM* | -19.9% | -6.7% | -9.5%
CCOc1cc(C(=O)OCC(=O)NCc2ccco2)cc(OCC)c1OCC | -28.3% | -15.7 | u | 6.2% | -17.2% | 6.9%
Cc1cc(Cl)ccc1N(CC(=O)N=Nc1c(O)[nH]c2ccccc12)S(C)(=O)=O | -18.0% | -22.7 | -17.1% | -1.3% | -3.2% | -26.4%
O=C(NC1CCCCC1)c1ccc2c(c1)N(Cc1ccc(F)cc1)C(=O)c1ccccc1S2(=O)=O | -27.2% | x | -12.8% | x | x | x
Cc1cccc(C)c1Nc1c(-c2ccccc2Cl)nc2cnccn12 | u | x | 20.6µM* | x | x | x
Fc1cc(Br)ccc1NC(=S)Nc1ccccc1 | -8.4% | 0.0 | u | 17.9% | u | 16.4%
COc1ccc(C2=NN(C(=O)CCC(=O)O)C(c3ccc(F)cc3)C2)cc1 (stereo not drawn) | -4.8% | 23.5 | -13.7% | 20.9% | -0.9% | 13.6%
COc1ccc(CN2CCN(Cc3ccccc3C(F)(F)F)CC2)c(OC)c1 | u | -9.8 | 16.4µM* | u | -8.0% | u
CCCN1CNc2c(c(=O)[nH]c(=S)n2CCc2cc(Cl)cc(Cl)c2)C1 | 5.62µM* | x | 3.98µM* | u | x | u
CC(CCc1ccccc1)NC(=O)CNC(=O)N1CC(=O)Nc2ccccc21 (stereo not drawn) | -2.3% | -3.8 | 7.5% | -2.6% | 6.4% | 7.6%
Cn1c(SSc2ccc(-c3cccnc3)n2C)ccc1-c1cccnc1 | u | -98.0* | u | 10.3µM* | x | 11.6µM*
CCCC(=O)OCCNc1cc(Sc2nc3ccccc3[nH]2)c2nonc2c1[N+](=O)[O-] | 2.31µM* | -103.9* | 3.26µM* | 20.6µM* | u | u
COc1ccc(Cl)cc1C(=O)Nc1ccccc1N1CCCCC1 | 18.4µM* | 33.0 | 29.1µM* | -9.0% | -25.8% | -0.1%
Cc1nn(-c2ccccc2)c2c1N(CC(=O)N1CCN(c3cccc(Cl)c3)CC1)C(=O)CS2 | u | x | 20.6µM* | x | x | x
Cc1oc2ccc(O)cc2c1C(=O)c1ccc(F)cc1 | -25.0% | u | -12.4% | 1.3% | x | -2.9%
CCOc1ccc(NC(=O)c2ccc(NC(=O)c3cn4c5c(c(N6CCN(C)CC6)c(F)cc5c3=O)OCC4C)cc2)cc1 (stereo not drawn) | 5.17µM* | -12.3 | 4.61µM* | -8.9% | 4.2% | 9.0%
COC(=O)[C@]12CCCCC=C1N(Cc1ccc(Cl)cc1Cl)C(=O)[C@H](CC(=O)NCc1cccs1)C2 | u | 0.0 | 23.1µM* | -24.0% | x | -28.1%
COc1ccc(-c2cc(C(F)(F)F)n3nc(C(=O)Nc4cc(Cl)cc(Cl)c4)cc3n2)cc1 | -12.4% | x | u | x | x | x
Cc1ccc(NC(=O)CSCC(=O)N2CCCc3ccccc32)cc1 | -10.9% | 12.4 | -22.9% | -4.5% | u | -1.3%
C=CCOc1ccccc1CN1CCC(Cc2ccccc2)CC1 | u | -86.1* | u | -27.8% | -20.2% | u
SMILES | TDP1 cell CPT | IL-1B inflam inh | TDP1 cell noCPT | HT1080-NT tox | ELG1 repair inh | HT1080 IDH1KD tx
Nc1nc(=S)[nH]c2n[nH]nc12 | 4.47µM* | x | 3.55µM* | x | x | x
CC(=O)Oc1ccc(C(c2ccc(OC(C)=O)cc2)c2ccccn2)cc1 | u | -76.7* | 15µM* | u | -8.6% | u
NC(=O)c1nsc(C(=O)N(Cc2ccco2)C(C(=O)NCc2ccccc2)c2ccc(O)cc2)c1N (stereo not drawn) | u | -3.6 | 11.6µM* | -20.6% | u | -28.0%
Cc1[nH]c2ccccc2c1/C=N/Nc1nc2ccccc2[nH]1 | u | -105.4* | u | 18.4µM* | u | 18.4µM*
COc1cc(OC)cc(C2=Cc3ccc(OC)cc3C(CC(C)=O)N2c2ccc(C#CC3(N)CCCCC3)cc2)c1 (stereo not drawn) | 5.17µM* | -22.2 | 25.9µM* | 16.4µM* | x | 25.9µM*
CN(CCc1ccccc1)C(=O)c1ccc(NC(=O)Cc2cccc(NC(=O)C3CCN(S(=O)(=O)c4cccc([N+](=O)[O-])c4)CC3)c2)cc1 | -24.2% | -14.2 | -28.2% | 3.7% | x | 1.9%
O=S(=O)(c1cc(Br)c(Br)s1)N1CCN(c2ccccc2)CC1 | -23.3% | x | -25.7% | x | x | x
CC(C)N(C(=O)[C@H]1CC(CC(=O)NCCC2=CCCCC2)C(=O)N2CCc3c([nH]c4ccccc34)[C@]12C)C(C)C (stereo partly drawn) | u | u | u | 1.9% | u | 3.1%
CC(CC(=O)Nc1ccc2c(c1)c(=O)n(C)n2Cc1ccc(F)cc1)c1ccccc1 (stereo not drawn) | 20.6µM* | 39.8 | 20.6µM* | u | x | u
CCc1nc2c(OCc3ccccc3C(=O)OC)cccn2c1N(C)C(=O)c1ccncc1 | u | 23.1 | -23.4% | 13.4% | x | 5.0%
COc1ccc(O)c(CN2CCOc3c(cc(-c4cccc(OC)n4)cc3OC)C2)c1 | -3.1%[9.04 µM] | x | u | x | x | x
CCCN(CC(=O)Nc1ccc(F)c(F)c1F)C(=O)C1=COCCO1 | -12.8% | -3.6 | -3.9% | 8.9% | 0.0% | 5.6%
CCCNC(=O)CCn1cc(-c2ccc(OC)cc2)nc1-c1ccncc1 | -24.0% | -13.4 | -2.1% | 0.0% | 7.9% | -0.6%
CCc1ccc(-n2cnc3cc(C(=O)NCc4ccc(C)cc4)ccc32)cc1 | 14.6µM* | x | 14.6µM* | x | x | x
c1cncc(-c2nnc(-c3cccnc3)nn2)c1 | 2.91µM* | 20.0 | 5.17µM* | u | u | u
Oc1ccc(Nc2nc3ccccc3nc2Nc2ccc(O)cc2)cc1 | 1.64µM* | -4.1 | 2.31µM* | 23.1µM* | u | 11.6µM*
CCCCC1(C)Nc2ccccc2-c2nc3ccccc3n21 (stereo not drawn) | 16.4µM* | -7.6 | u | -3.3% | u | -2.9%
CC1(C)CC(=O)C=C(c2ccc(COC(=O)C(c3ccccc3)c3ccccc3)cc2)C1=O | u | -4.8 | u | -23.5% | x | u
